Screening data deposited in PubChem by several laboratories.
This is a sample that favours compounds with a hit; in the whole collection about 3.5% have one here.
ERa coact pot: enhancers of ERα–SRC-1 coactivator binding, primary screen, biochemical, TR-FRET, ERα LBD, low estradiol. coactivator binding (% of control), % at 25.6 µM. TR-FRET ERalpha-LBD/SRC-Cy5 coactivator binding, 2 h; 100 = basal binding, no effect. Estrogen receptor (Homo sapiens), P03372. 86,000 compounds, 1.3% hits; in the data active means activity above about 200%;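 further: binding measured in presence of low estradiol as agonist stimulus; 0% = peptide alone without receptor and 100% = receptor with peptide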
ERa coact inh: ERα–SRC-1 coactivator interaction inhibitors, primary screen, biochemical, TR-FRET, ERα LBD, estradiol-bound | TR-FRET ER-alpha LBD / SRC-1 peptide | inhibition, % at 25.6 µM | 86,000 compounds, 1.7% hits; in the data active means inhibition above about 50%;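 further: 0% = receptor plus peptide control and 100% = peptide only without receptor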
MMP13 inh: human MMP13 inhibitors, primary screen, biochemical, FRET peptide cleavage. Collagenase 3 (Homo sapiens), P45452. MMP-13 fTHP FRET cleavage, Mca fluorescence. inhibition, % at 4 µM. 65,000 compounds, 0.07% hits;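 active means inhibition above the mean of compound-free control plate wells plus 3 SD, cut at about 14% in these data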;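 further: 0% = DMSO wells and 100% = wells with reference MMP-13 inhibitor after basal subtraction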
Smad3 inh: Smad3/FoxH1 peptide binding inhibitors, primary screen, biochemical, TR-FRET; Mothers against decapentaplegic homolog 3 (Homo sapiens), P84022; TR-FRET Smad3/Dy647-FoxH1 peptide binding, europium anti-His; inhibition, % at 25 µM; 88,000 compounds, 0.29% hits; AID 630, 2007;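 active means compounds that reduce the energy-transfer binding signal between the protein and its labelled peptide by more than half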;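 further: 0% = Smad3 plus labelled peptide maximal FRET and 100% = peptide-only background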
ERb coact inh: inhibitors of ERβ-SRC1 coactivator interaction, primary screen, biochemical, TR-FRET, ERβ LBD, SRC-1 peptide. Estrogen receptor beta (Homo sapiens), Q92731. TR-FRET ER-beta LBD / SRC1-Cy5 peptide binding; receptor agonist-loaded with 1 µM estradiol. inhibition, % at 25.6 µM. 86,000 compounds, 1.3% hits. AID 633, 2007;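 active means compounds whose percent inhibition of the receptor-coactivator binding signal exceeds about 50% in the single-dose screen, limit read from the data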;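 further: 0% = receptor plus peptide wells without compound and 100% = peptide-only wells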
Target sequence (Q92731 whole entry, looked up, the tested form may be a part): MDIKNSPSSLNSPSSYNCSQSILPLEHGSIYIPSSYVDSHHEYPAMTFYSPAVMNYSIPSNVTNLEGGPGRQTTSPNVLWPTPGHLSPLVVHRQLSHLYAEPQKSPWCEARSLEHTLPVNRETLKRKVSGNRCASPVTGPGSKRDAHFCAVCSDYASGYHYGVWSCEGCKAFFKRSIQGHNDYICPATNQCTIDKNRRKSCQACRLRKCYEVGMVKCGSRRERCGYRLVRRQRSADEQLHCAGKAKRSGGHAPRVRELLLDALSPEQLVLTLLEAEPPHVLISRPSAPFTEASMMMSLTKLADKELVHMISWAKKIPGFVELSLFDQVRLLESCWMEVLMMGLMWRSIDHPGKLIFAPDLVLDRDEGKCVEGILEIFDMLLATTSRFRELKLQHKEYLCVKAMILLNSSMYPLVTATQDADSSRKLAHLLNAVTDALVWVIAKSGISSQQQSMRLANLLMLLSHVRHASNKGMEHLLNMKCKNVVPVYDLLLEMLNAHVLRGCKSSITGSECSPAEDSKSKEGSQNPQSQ
MT1-MMP txn act: MT1-MMP promoter reporter activation – cell-based, luciferase luminescence, primary screen; HT1080 MT1-MMP promoter luciferase reporter, overnight; hits give high values; activation factor at 10 µM; 86,000 compounds, 0.16% hits; AID 750, 2007;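 active means activation factor of at least 2 for MT1-MMP transcription at 10 µM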
Active calls of the source: *; x = no result shown; [ ] = dose if it differs, or a comment.

SMILES | ERa coact pot | ERa coact inh | MMP13 inh | Smad3 inh | ERb coact inh | MT1-MMP txn act
COc1cc(OC)nc(NC(=O)C(C)C)n1 | 110.7 | 62.1* | -1.1 | 8.8 | -6.1 | 1.1
CN(C)C(=O)c1cn(-c2ccccc2)nc1-c1cccs1 | 114.6 | -1.2 | x | 7.9 | -12.6 | 1.1
Cc1ccc(-c2cc(-c3nnc(SCC(=O)N(C)CCC#N)n3N)c3ccccc3n2)cc1 | 120.5 | 0.9 | -24.8 | 4.5 | -1.2 | 1.2
Cc1ccc(S(=O)(=O)Cc2ccc(C(=O)N3CCCCCC3)o2)cc1 | 100.8 | 4.7 | -0.7 | -6.7 | 8.1 | 1.2
O=C1c2ccccc2C(=O)N1CCn1nc(Cl)nc1Cl | 117.5 | -13.1 | -2.9 | 4.0 | 58.5*[fluorescence artefact?] | 1.1
O=c1c2ccccc2nc2n1CC/C2=C/N1CCN(c2cccc(C(F)(F)F)c2)CC1 | 59.2 | 70.5*[fluorescence artefact?] | 1.2 | -8.9 | 99.6*[fluorescence artefact?] | 1.1
COc1cc2c(=O)n(CC3CCCO3)c(=O)n(CC(=O)Nc3cccc(Cl)c3)c2cc1OC (centres undefined) | 110.0 | 2.7 | -19.0 | 83.2*[fluorescence artefact?] | -1.1 | x
CSc1ccccc1NC(=O)c1cnc2scc(C)n2c1=O | 91.6 | 8.9 | 1.3 | -2.8 | 8.0 | 1.3
O=C(c1ccc2c(c1)[nH]c(=S)n1c3ccccc3nc21)N1CCN(c2ncccn2)CC1 | 72.6 | 50.6*[fluorescence artefact?] | -6.8 | 0.2 | -3.8 | 1
O=C(NCc1ccco1)C1(S(=O)(=O)c2ccc(Cl)cc2)CC1 | 100.1 | 1.7 | 0.8 | 13.1 | 58.6* | 1.1
O=C(NCc1cccs1)C1CCCN(S(=O)(=O)c2cnc[nH]2)C1 (centres undefined) | 110.9 | -7.5 | 3.9 | -7.3 | -8.3 | 1
CCCn1c(SCC(N)=O)nnc1-c1ccco1 | 111.3 | -5.4 | 4.1 | -11.2 | 5.8 | 1.1
Clc1ccc(Nc2nc(-c3cccnc3)cs2)cc1 | 102.3 | -9.1 | x | 6.5 | -4.7 | 1.6
CCOC(=O)CSc1nnc(-c2ccc(S(=O)(=O)N3CCOCC3)cc2)n1-c1ccccc1 | 117.3 | -1.6 | -5.3 | -0.2 | 4.1 | 1
CCOC(=O)C1CCCCN1Cc1cc(Cl)ccc1O (centres undefined) | 101.2 | 8.5 | x | -7.7 | 22.9 | x
Cc1ccc(-c2noc(CCC(=O)NCC3CCCO3)n2)cc1 (centres undefined) | 93.4 | -3.0 | x | -2.2 | -20.1 | 1.1
O=C(COc1ccc(S(=O)(=O)NC2CCCCC2)cc1Cl)NCC1CCCO1 (centres undefined) | 106.0 | -0.4 | -0.2 | 8.0 | -5.1 | 1.2
Cn1c(=O)[nH]c(=O)c2c1nc(CN1CCN(c3cccc(Cl)c3)CC1)n2CCc1ccccc1 | 108.5 | 21.9 | -2.9 | 2.3 | 2.4 | 0.9
O=C(c1cc2sccc2n1Cc1ccccc1)N1CCc2ccccc21 | 509.5* | 13.8 | 3.6 | -2.9 | 5.4 | 1.2
CC#CCCC(=O)N1C=Cc2ccccc2C1C#N (centres undefined) | x | x | 4.1 | x | x | 1.1
Cc1cc(NC(=O)c2oc3ccccc3c2C)ccc1-n1cnnn1 | 130.9 | 65.2*[fluorescence artefact?] | -1.6 | 5.7 | 50.4*[fluorescence artefact?] | 1.6
CC(=O)c1c(C)[nH]c(C(=O)OCC(=O)N2CCc3ccccc32)c1C | 229.0* | 12.3 | x | 9.5 | 16.2 | 1.4
Cc1ccc(OC(=O)N2CCOCC2)cc1 | 89.5 | -1.6 | x | 6.1 | -2.6 | 1.3
CC(=O)C1C(c2ccco2)c2c(noc2C)CC1(C)O (centres undefined) | 97.4 | -3.9 | -2.2 | -7.6 | -7.4 | 1.1
COc1ccc2c(Cl)c(-c3nnc(SCC(N)=O)n3C)sc2c1 | 105.3 | 0.5 | 3.1 | 7.5 | -0.1 | 1.2
SMILES | ERa coact pot | ERa coact inh | MMP13 inh | Smad3 inh | ERb coact inh | MT1-MMP txn act
CCn1c(=NC(=O)CN2C(=O)CCC2=O)sc2c(OC)ccc(OC)c21 | x | x | 1.3 | x | x | 1
COc1cc2nc(N3CCNCC3)nc(N)c2cc1OC | 88.5 | 86.9*[fluorescence artefact?] | -68.0 | 5.5 | -7.8 | 1
C#CCn1c(=NC(=O)c2ccc(Cl)s2)sc2cccc(OC)c21 | 150.1 | 18.9 | x | -23.2 | -0.7 | x
COc1cc(OC)nc(NC(C)=O)n1 | 111.1 | -5.7 | x | -14.2 | -4.6 | 1.2
O=C(CSc1nnc(-c2ccccc2O)o1)N1CCc2ccccc2C1 | 239.2*[fluorescence artefact?] | 23.0 | -5.4 | 1.9 | 26.7 | 1
COc1cccc(C(=O)Nc2ccc3nc(N4CCN(c5ncccn5)CC4)cc(C)c3c2)c1OC | x | x | -10.3 | x | x | 0.9
O=C(O)c1cccc(Nc2nc(N3CCOCC3)nc(N3CCOCC3)n2)c1 | 625.7*[fluorescence artefact?] | -4.4 | 4.2 | 17.1 | -5.6 | 1.1
CN(C)C(=O)C1OC(C)(C)OC1C(=O)N(C)C (centres undefined) | 107.7 | -2.2 | x | 5.6 | 17.6 | 0.9
CC(C)NC(=O)Cn1c(SCC(=O)c2ccc(F)cc2)nc2ccccc21 | 73.1 | 33.8 | x | -2.7 | 7.8 | 1.3
CSc1nc(-c2ccco2)cc(C(F)(F)F)c1C#N | 103.2 | -7.2 | x | -0.5 | -2.2 | 1.2
CCOC(=O)c1[nH]c(C)c(C(=O)c2ccc(C)cc2)c1C | 114.7 | 57.4*[fluorescence artefact?] | x | -0.8 | 0.4 | 0.6
CC(C)CC(=O)Nc1ccc(C(=O)COc2ccc(-c3nnco3)cc2)cc1 | 49.4 | 69.6* | 8.1 | 6.0 | 30.9 | 1
CCCN(C#N)c1nc(NCC)nc(NC(C)C)n1 | 130.0 | 5.3 | 1.5 | 10.7 | -1.7 | 1
CCN1C2=C(C(=O)CCC2)C(c2ccc(O)c(Br)c2)C2=C1CCCC2=O | 59.1 | 56.4*[fluorescence artefact?] | -5.4 | -2.7 | 60.3* | 1.2
CC(C)CC(=O)Nc1ccc(OCC(=O)O)cc1 | 123.2 | 1.1 | 4.8 | 10.3 | 6.2 | 1.1
CCCc1nnc(NC(=O)c2c(O)c3cccc4c3n(c2=O)CCC4)s1 | 93.1 | 15.2 | 1.4 | 44.9 | 56.1*[fluorescence artefact?] | 0.9
CCC/C(O)=C1\C(=O)CC(C)(C)CC1=Nc1ccc(OC)cc1OC | 102.4 | 1.6 | -0.8 | -1.7 | 7.9 | x
COC(=O)c1ccc2c(=O)n(CC3CCCO3)c(SCC(=O)Nc3ccccc3Cl)nc2c1 (centres undefined) | 81.1 | 56.6* | x | -2.5 | 15.5 | x
CCC(C)Sc1nc2c(cnn2-c2ccc(C)cc2)c(=O)[nH]1 (centres undefined) | 526.0*[fluorescence artefact?] | 4.2 | 3.3 | 10.3 | 43.4 | 1.1
COc1ccc(-c2nnc(Nc3nc4c(OC)cccc4s3)o2)cc1 | 96.2 | 77.4*[fluorescence artefact?] | -47.2 | 2.7 | 73.2*[fluorescence artefact?] | 1.2
